PubChem BioAssay (NCATS)
“And” between values parts separate entries of the source, which are not always exact repeats. Identical values can stand only once. Inconclusive results are not listed. Unmarked numbers belong to inactive results. The source made the active and inactive calls. Calls come from the whole dose curve.

Key:
[1] = target: Bile acid receptor (Homo sapiens) (UniProt Q96RI1); test: qHTS assay for small molecule agonists of farnesoid X receptor signaling (AID 588527); details: HEK293T FXR-UAS-bla, beta-lactamase ratio, 16 h; hits give high values;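 note: 0% = vehicle basal and 100% = reference agonist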
Procedure, shortened: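 Quantitative HTS used FXR-UAS-bla HEK293T cells with 16 h compound incubation at 37 C. EC50 values came from concentration-response curves normalized to chenodeoxycholic acid.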

[2] = target: Peroxisome proliferator-activated receptor delta (Homo sapiens) (UniProt Q03181); test: qHTS assay for small molecule agonists of peroxisome proliferator-activated receptor delta signaling (AID 588534); details: HEK293T PPARdelta-UAS-bla, beta-lactamase ratio, 18 h; series mostly up to 76.7 µM;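 note: 0% = DMSO basal wells and 100% = positive control agonist at 10 µM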
Procedure, shortened: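 Reporter cells were plated and held 5 hrs at 37 C before compounds were added. After 18 hrs at 37 C, CCF4 dye was loaded for 2 hrs at RT and fluorescence measured.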

Sequence of Bile acid receptor (Homo sapiens) (Q96RI1 whole entry, looked up): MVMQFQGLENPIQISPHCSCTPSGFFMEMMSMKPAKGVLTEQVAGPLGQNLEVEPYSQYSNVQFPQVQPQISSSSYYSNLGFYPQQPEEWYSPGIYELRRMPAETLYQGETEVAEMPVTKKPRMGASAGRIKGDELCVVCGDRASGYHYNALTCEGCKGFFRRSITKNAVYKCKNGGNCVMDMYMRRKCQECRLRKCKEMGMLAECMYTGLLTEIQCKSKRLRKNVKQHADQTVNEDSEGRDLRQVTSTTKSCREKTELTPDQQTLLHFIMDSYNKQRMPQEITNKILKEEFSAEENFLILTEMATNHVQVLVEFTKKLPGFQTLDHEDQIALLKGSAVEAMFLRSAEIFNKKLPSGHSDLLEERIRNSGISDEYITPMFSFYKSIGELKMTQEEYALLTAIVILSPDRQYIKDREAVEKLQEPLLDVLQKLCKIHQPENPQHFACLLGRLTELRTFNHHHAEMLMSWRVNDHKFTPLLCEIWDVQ
Sequence of Peroxisome proliferator-activated receptor delta (Homo sapiens) (Q03181 whole entry, looked up): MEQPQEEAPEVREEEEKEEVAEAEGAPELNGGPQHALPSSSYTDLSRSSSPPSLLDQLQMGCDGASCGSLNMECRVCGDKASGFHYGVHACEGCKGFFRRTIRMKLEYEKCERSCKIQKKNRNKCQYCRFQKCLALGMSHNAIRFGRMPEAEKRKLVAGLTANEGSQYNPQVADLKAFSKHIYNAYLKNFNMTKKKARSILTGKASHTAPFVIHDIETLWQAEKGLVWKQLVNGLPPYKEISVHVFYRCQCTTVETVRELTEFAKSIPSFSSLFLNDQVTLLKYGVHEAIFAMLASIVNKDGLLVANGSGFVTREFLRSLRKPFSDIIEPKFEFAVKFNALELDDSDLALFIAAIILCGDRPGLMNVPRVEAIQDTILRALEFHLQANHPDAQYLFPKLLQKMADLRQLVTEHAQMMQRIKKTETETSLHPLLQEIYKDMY

Structure (SMILES) | activation [1] | outcome [2]
COc1c2occc2cc2ccc(=O)oc12 | 0.341% and 4.08% | inactive
CCCCCCCC(=O)OCC(COC(=O)CCCCCCC)OC(=O)CCCCCCC | -2.1% | inactive
NCCNCCNCCN | -3.81% | inactive
